Screening data deposited in PubChem by National Center for Advancing Translational Sciences (NCATS).
In the library only some 11% were active in any assay of this set; here they are far more common.
JMJD2A Tudor – qHTS Assay for Inhibitors of JMJD2A-Tudor Domain; AlphaScreen JMJD2A-Tudor / H3K4me3 peptide binding; Potency, µM (series often up to 114 µM), inactives show top-dose activity change, negative = inhibition, usual class: inhibitors; 4.4% of 390,000 active; Lysine-specific demethylase 4A (Homo sapiens), O75164; AID 504339, 2011; also: potency is read from the fitted curve at half-maximal effect; % is scaled to controls: 0 for no effect and ±100 for the full control effect; nearly all actives have a fitted effect of over 50% in size
G9a block – qHTS Assay for Inhibitors of Histone Lysine Methyltransferase G9a. G9a H3K9 monomethylation, AlphaScreen, 2 h. Potency, µM (doses to about 102 µM), without a hit: at the top dose activity, negative = inhibition, hits mostly inhibitors. 8.8% of 350,000 active. AID 504332, 2011; also: potency is read from the fitted curve at half-maximal effect; % is scaled to controls: 0 for no effect and ±100 for the full control effect; nearly all actives have a fitted effect of over 75% in size
Target sequence (Q96KQ7 913-1193 limits assumed): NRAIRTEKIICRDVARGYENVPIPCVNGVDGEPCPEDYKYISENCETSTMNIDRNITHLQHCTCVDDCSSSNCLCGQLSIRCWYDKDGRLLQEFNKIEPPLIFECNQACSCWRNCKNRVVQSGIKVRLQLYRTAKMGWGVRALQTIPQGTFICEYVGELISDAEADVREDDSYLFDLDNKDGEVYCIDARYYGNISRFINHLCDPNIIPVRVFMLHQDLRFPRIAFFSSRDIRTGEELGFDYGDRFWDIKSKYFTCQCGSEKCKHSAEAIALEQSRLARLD
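G9a (20 nM) preincubated 15 min RT with compounds, then 500 nM biotinylated H3K9 peptide and 20 uM SAM added; 2 h RT reaction. Monomethyl-H3K9 product detected by AlphaScreen with anti-H3K9me1 antibody, streptavidin donor and anti-rabbit IgG acceptor beads.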
L3MBTL1 inh – qHTS Assay for the Inhibitors of L3MBTL1; AID 485360, 2010; AlphaScreen L3MBTL1–H3K9me1 peptide binding; Potency, µM (doses to about 57.1 µM), for the others: at the highest dose activity, negative = inhibition, actives largely listed as inhibitors; Lethal(3)malignant brain tumor-like protein 1 (Homo sapiens), Q9Y468; 0.66% of 230,000 active; also: potency is read from the fitted curve at half-maximal effect; % is scaled to controls: 0 for no effect and ±100 for the full control effect; nearly all actives have a fitted effect of over 60% in size
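L3MBTL1 50 nM + b-AHA-H3(1-15)K9me1 75 nM, 30 min RT; compound added, 30 min RT; streptavidin donor/Ni-chelate acceptor beads 10 ug/mL each final, 30 min RT dark; AlphaScreen read.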
PI5P4Ka inh – qHTS for Inhibitors of phosphatidylinositol 5-phosphate 4-kinase (PI5P4K); AID 652105, 2013; max response, %; 1.2% of 330,000 active; PI5P4Kalpha enzyme, ADP-Glo luminescence, 60 min; hits give low values; active = max response of -50% or lower; inconclusive = between -30% and -50%; inactive = -30% or higher; also: value at the top dose of about 77 µM; % is scaled to controls: 0 for no effect and ±100 for the full control effect
Target sequence (P48426 whole entry, looked up): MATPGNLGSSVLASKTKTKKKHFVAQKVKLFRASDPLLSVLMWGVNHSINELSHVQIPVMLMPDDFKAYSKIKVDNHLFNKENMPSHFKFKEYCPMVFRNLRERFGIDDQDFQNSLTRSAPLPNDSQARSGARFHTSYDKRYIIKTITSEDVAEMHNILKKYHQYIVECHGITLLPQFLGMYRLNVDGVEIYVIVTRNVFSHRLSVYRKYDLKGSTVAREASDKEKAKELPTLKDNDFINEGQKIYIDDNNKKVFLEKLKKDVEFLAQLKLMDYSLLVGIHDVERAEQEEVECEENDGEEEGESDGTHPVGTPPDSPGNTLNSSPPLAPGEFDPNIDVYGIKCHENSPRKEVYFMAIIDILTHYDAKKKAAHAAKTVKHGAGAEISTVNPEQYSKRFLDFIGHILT
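ADP-Glo luminescence end-point read after a 60 min room-temperature kinase reaction of PI5P4Kalpha plus substrate, initiated with ATP at 5 microM final. Buffer: 0.038 M HEPES pH 7.4, EGTA, 0.1% CHAPS, 5% DMSO.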
HP1b chromo inh – HTS for Inhibitors of HP1-beta Chromodomain Interactions with Methylated Histone Tails; AlphaScreen HP1-beta / biotin-H3K9me3 peptide binding; Potency, µM (top dose mostly 114 µM), for the others: top-dose activity change, negative = inhibition, usual class: inhibitors; 0.56% of 390,000 active; also: potency is read from the fitted curve at half-maximal effect; nearly all actives have a fitted effect of over 70% in size
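AlphaScreen: HP1-beta (50 nM) preformed 30 min with biotin-H3(1-18)K9me3 peptide (50 nM) in PBS pH 7.4, 0.01% Tween-20. Compound added for 30 min at RT, then streptavidin donor/nickel chelate acceptor beads (10 ug/mL) for 30 min.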
BAZ2B inh – qHTS Assay for Inhibitors of BAZ2B; AlphaScreen BAZ2B-H3K14Ac peptide displacement; 4.4% of 360,000 active; Potency, µM (doses to about 114 µM), for the others: top-dose activity change, negative = inhibition, hits mostly inhibitors; Bromodomain adjacent to zinc finger domain protein 2B (Homo sapiens), Q9UIF8; also: potency is read from the fitted curve at half-maximal effect; % is scaled to controls: 0 for no effect and ±100 for the full control effect; nearly all actives have a fitted effect of over 60% in size
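AlphaScreen luminescence quantifies BAZ2B engagement of H3K14Ac peptide; the protein and biotinylated peptide are both at 50 nM final, buffer PBS pH 7.4 with 0.01% Tween-20, all steps at room temperature.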
* marks the source's active call; other numbers are inactive results; ? = inconclusive; . = not tested or not shown; [ ] = another dose, or the depositor's remark. Unless noted, calls follow the shape of the dose curve; as a rule, active = well fitted inhibition curve with a large enough effect; inconclusive = small, poorly fitted or top-dose-only effect; inactive = no such curve, though single readings can be large or run the other way.

SMILES | JMJD2A Tudor | G9a block | L3MBTL1 inh | PI5P4Ka inh | HP1b chromo inh | BAZ2B inh
CCN(CC)S(=O)(=O)c1ccc(NC(=O)CSc2nnc3c(n2)[nH]c2ccccc23)cc1 | -25% | . | . | . | 23% | .
COc1cccc(Cn2c(=O)c(-c3cccs3)nc3cnc(N4CCNCC4)nc32)c1 | . | 12%[0.501 µM] | . | . | . | .
O=C(CSc1nnc(Nc2ccccc2)s1)NCc1cccs1 | -4% | 40µM* | 6% | 0 | 31% | 0%
O=C(O)c1ccc(C(=O)c2ccc3c(c2)C(=O)N(Cc2ccco2)C3=O)cc1 | -16% | -6%[12.7 µM] | -12% | -71* | 22% | -10%
Cc1ccc(C(C)C)c(OCC(O)CN2CCOCC2)c1 (stereo not given) | -9% | 2% | -6% | . | 37% | 15%
Cc1nnc(N/N=C/c2ccc(-c3ccccc3F)o2)n1N | -23% | 40µM* | . | 5 | 4% | -1%
COc1ccc(C2=NS(=O)(=O)N(C)C(C(=O)Nc3ccc(OC(F)(F)F)cc3)=C2)cc1 | -33% | 14µM* | . | . | 5% | -34%
CCCNc1ncccc1C(N)=O | -2% | -8% | 7% | 0 | 11% | 7%
CCC(Sc1nc(-c2ccccc2F)nc2c1Cc1c(CO)cnc(C)c1O2)C(=O)Nc1cc(C)ccc1C (stereo not given) | -25% | -3%[59 µM] | . | . | 0% | -17%
O=C(/C=C/c1ccco1)Nc1cccc(NC(=O)/C=C/c2ccco2)n1 | ? | 10µM* | ? | -58* | -7% | ?
CC(C)n1nnnc1SCC(=O)c1ccc2c(c1)OCCO2 | 11%[11.4 µM] | -8% | -4% | -22 | -17% | 10%
Cc1cccc(Nc2nc(N)nc(CN3CCN(c4ccccc4)CC3)n2)c1 | 56µM* | ? | -20% | -5 | ? | -112%
CC(C)(C)NC(=O)CSc1nnc(NC(=O)CCn2cnc3ccccc3c2=O)s1 | 25µM* | -4%[59 µM] | 1% | -5 | 21% | 10%
COc1cc(C2CC(=O)c3cnc(N4CCN(Cc5ccccc5)CC4)nc3C2)cc(OC)c1OC (stereo not given) | -36% | ? | 0% | 3 | -20% | -36%
COCC(=O)n1nc(-c2ccccc2)nc1NCc1ccc(N(C)C)cc1 | 35µM* | -4%[12.7 µM] | -15% | -2 | 50µM* | 32µM*
Cc1[nH]c2ccc(Br)cc2c(=S)c1C/C=C/Cl | -31% | 35µM* | ? | -13 | 3% | ?
CCC(Nc1ccc(-c2nc(-c3cccnc3)no2)cc1[N+](=O)[O-])c1ccccc1 (stereo not given) | -2% | -31%[59 µM] | . | . | 36% | 0%
CCOc1cc(N2CCOCC2)c(OCC)cc1NC(=O)c1c(C)noc1C | -16% | 16µM* | -10% | 7 | 18% | -2%
CCN(CC)c1ccc(/C=N/N2CCN(c3ccccc3OC)CC2)cc1 | 32µM* | 8.9µM* | -14% | 3 | 14µM* | 32µM*
O=C(COC(=O)CCc1nc2ccccc2s1)Nc1ncc(Cl)cc1Cl | -23% | 45µM* | -10% | -25 | 21% | ?
Cc1cc(=O)n(Cc2ccco2)c(=S)[nH]1 | . | . | . | 1 | . | .
C=CCNC(=O)COC(=O)c1ccc(Sc2nncn2C)c([N+](=O)[O-])c1 | -12% | -3% | 5% | 5 | 65% | -4%
S=c1[nH]nc(COc2ccccc2)n1/N=C/C(Cl)=C/c1ccccc1 | ? | 10%[0.501 µM] | -19% | . | ? | ?
O=C(NCC(c1ccc2c(c1)OCO2)N1CCN(c2ccccc2)CC1)C(=O)Nc1ccccc1 (stereo not given) | -25% | 8%[59 µM] | . | . | 18%[57 µM] | -2%
Cc1cccc(C)c1OC(=O)CSc1nnc(CNC(=O)c2ccccc2)o1 | -20% | -3%[59 µM] | . | . | 26% | -26%
SMILES | JMJD2A Tudor | G9a block | L3MBTL1 inh | PI5P4Ka inh | HP1b chromo inh | BAZ2B inh
COc1ccc(NS(=O)(=O)c2ccc3oc(SCc4ccc(F)cc4)nc3c2)cc1 | -26% | 79µM* | 5% | 1 | -5% | -3%
CCCCN(C)c1ncnc2c1cnn2-c1cccc(Cl)c1 | 35% | 85%[59 µM] | . | . | 155% | 129%
C/C(=N\Nc1ccccc1[N+](=O)[O-])c1ccccc1O | 2.8µM* | 18µM* | ? | 4 | ? | 2.5µM*
COc1ccc(C2/C=C\CN(S(=O)(=O)c3ccc(C)cc3)C(Cc3ccccc3)C(=O)N2Cc2ccc(F)cc2)cc1 (stereo not given) | -30% | . | . | . | 35% | .
CNC(=S)Nc1cccc(S(=O)(=O)NC2=NCCC2)c1 | -1% | 50µM* | . | -1 | 23% | .
O=C(COC(=O)c1ccccn1)Nc1nc(-c2ccccc2)cs1 | 79µM* | -72% | . | -19 | -14% | 50µM*
COc1ccc(CN(C)CC(O)COc2ccc(-c3ccccc3)cc2)cc1OC (stereo not given) | 35µM* | 40µM* | . | 9 | 50µM* | 79µM*
Cc1cc(Br)ccc1OCCCCNC(C)(C)C | 28µM* | . | -1% | -8 | 11% | 50µM*
Cc1ccc(C)c(NC(=O)C(=O)NCCc2csc(-c3cccc(F)c3)n2)c1 | -9% | 11%[59 µM] | . | . | 27%[57 µM] | 0%
CC12CCC(C(=O)NCc3ccc4c(c3)OCO4)(CC1=O)C2(C)C (stereo not given) | 18%[11.4 µM] | 10%[59 µM] | -4%[11.4 µM] | 3 | -4% | 6%
CCOc1ccccc1-c1ccc(C(=O)NCc2ccccc2)o1 | ? | 50µM* | -16% | -2 | -6% | ?
COc1ccccc1CNC(=O)c1cc2cc3ccc(Cl)cc3nc2o1 | -15% | -23%[59 µM] | . | . | 1% | .
O=c1[nH][nH]c(C(F)(F)F)c1/C=N/N1CCOCC1 | -15% | 40µM* | 1% | -7 | 23% | -29%
O=C(Nc1cc2c(cc1C(=O)c1cccc(Br)c1)OCCO2)c1ccccc1F | ? | -1%[59 µM] | . | . | -5% | -27%
COc1ccccc1C(=O)Nc1c(C(=O)N2CCN(c3ccccc3F)CC2)oc2ccccc12 | -21% | -25%[59 µM] | . | . | 8% | -36%[57.1 µM]
CC(C)Cc1nnc(NC(=O)CS(=O)(=O)Cc2ccccc2)s1 | -18% | 8.9µM* | 1% | 0 | -5% | -22%
COc1ccc(N2CCN(C(=O)COC(=O)CCc3ccccc3OC)CC2)cc1 | -24% | 11µM* | -2% | 1 | -9% | -32%
O=[N+]([O-])c1ccc(Nc2ccccn2)c([N+](=O)[O-])c1 | -27% | . | -1% | -1 | 7% | -32%
